Measurements taken from PubChem BioAssay (NCATS).
Results filed as inconclusive are left out. Calls of active or inactive are those of the source. Calls come from the whole dose curve; as a rule, active = well fitted cell-killing curve with a large enough effect; inconclusive = small, poorly fitted or top-dose-only effect; inactive = flat fitted curve, though single readings scatter.

assay: NCATS anti-infectives library activity on HEK293 viability as a counter-qHTS vs the C. elegans viability qHTS (AID 1745854); conditions: HEK293 viability counter-screen; series mostly up to 41.8 µM
Source text: Assay Development and Screening Technology Laboratory (ADST)
National Center for Advancing Translational Sciences (NCATS), Rockville, MD
National Institute of Health (NIH), Bethesda, Maryland
Caenorhabditis elegans has helped elucidate the evolutionarily conserved genetics underlying pathways and cellular processes implicated in human disease and may be ideally positioned to reveal novel pharmacological properties of exiting drugs. The organism's short life cycle and microscopic size is applicable to the technical requirements of high-throughput screening. Here a quantitative high-throughput screening (qHTS)-based forward chemical biology platform has been developed using C. elegans. 384-well microtiter plate laser scanning cytometry was used in the rapid detection and quantification of the fluorescent protein-encoded phenotype to score worm viability. In a proof-of-concept study, the pharmacological qHTS profile obtained from a library of 643 anti-infective compounds.
1. Inglese, J., Auld, D. S., Jadhav, A., Johnson, R. L., Simeonov, A., Yasgar, A., Zheng, W., and Austin, C. P. (2006) Quantitative high-throughput screening: A titration-based approach that efficiently identifies biological activities in large chemical libraries, P Natl Acad Sci USA 103, 11473-11478.
2. Auld, D. S., Johnson, R. L., Zhang, Y. Q., Veith, H., Jadhav, A., Yasgar, A., Simeonov, A., Zheng, W., Martinez, E. D., Westwick, J. K., Austin, C. P., and Inglese, J. (2006) Fluorescent protein-based cellular assays analyzed by laser-scanning microplate cytometry in 1536-well plate format, Method Enzymol 414, 566-589.
3. Zuck, P., Lao, Z., Skwish, S., Glickman, J. F., Yang, K., Burbaum, J., and Inglese, J. (1999) Ligand-receptor binding measured by laser-scanning imaging, Proc Natl Acad Sci U S A 96, 11122-11127.
PROTOCOL TABLE (as described by Inglese J, Shamu CE and Guy RK. 2007)
SEQUENCE No. (e.g., 1, 2, 3, etc.); […] (e.g., C. elegans, Compounds, Incubation, Read, etc.); VALUE and DESCRIPTION.
1. Compounds. Library compounds and digitonin control added at 25 nL per well to 7 assay ready 1536-well Greiner white/solid bottom high base, TC plates and two DMSO control plates, transferred by Echo acoustic dispenser.
2. Cells. Seed 1500 HEK293 per well in 6 uL into assay ready Greiner 1536-well plates.
3. Incubation. Incubate plated cells with compounds at 37C in 5% CO2, 95% RH for 24 hr.
4. Reagent. Add 4 uL of CellTiter-Glo reagent from Promega per well of Greiner 1536-well plates with BioRAPTR FRD.
5. Incubation. Incubate treated cells at room temperature for 10 min., protect from light.
6. Detector. CellTiter-Glo luminescence measured using CCD-based camera (Viewlux) with settings as follows: Exposure, 1 sec; Gain, High; Speed, Slow; Binning, 2X.
NOTES (numbers refer to Sequence numbers above; values are from representative experiments)
1. NIH Anti-Infectives library pre-dispensed into 7 assay ready 1536-well Greiner white/solid bottom high base, TC plates with Echo 555 acoustic dispenser. Most compounds dispensed at 10 mM high concentration and plated in 7-pt 1:5 inter-plate titration at 25 nl / well for a final assay concentration range of 41.7 uM - 2.7 nM. Two 1536-well Greiner assay plates of DMSO plated as screening controls to be read at the beginning and the end of the screen. Controls included DMSO vehicle control added at 25 nl/well to each well of column 1 and […] (83.3 uM final assay concentration), and Digitonin titrated 1:2 at 25 nl/ well to column 4 in duplicate for a final assay concentration range of 83.3 uM - 2.5 nM.
2. HEK293 cells grown for 48 hr in one T175 culture flask in DMEM high glucose media supplemented with 10% FBS and 1% Pen/Strep antibiotic. Cells trypsinized and diluted in 10 ml supplemented media, strained through 40 µm cell strainer, and diluted to a total volume of 40 ml with supplemented media. […]

Compound | outcome
Cc1cnc(NC(=O)C2=C(O)c3ccccc3S(=O)(=O)N2C)s1 | inactive
c1ccc([C@H]2CN3CCSC3=N2)cc1 | inactive
CCCc1nc2c(C)cc(-c3nc4ccccc4n3C)cc2n1Cc1ccc(-c2ccccc2C(=O)O)cc1 | inactive
O=C1CCC(N2C(=O)c3ccccc3C2=O)C(=O)N1 (configuration not stated) | inactive
Cn1cnc2c(F)c(Nc3ccc(Br)cc3Cl)c(C(=O)NOCCO)cc21 | inactive
Nc1nc2[nH]cc(CCc3ccc(C(=O)N[C@@H](CCC(=O)O)C(=O)O)cc3)c2c(=O)[nH]1 | inactive
CN1CCN(CCCN2c3ccccc3Sc3ccc(C(F)(F)F)cc32)CC1 | inactive
CNCc1ccc(-c2[nH]c3cc(F)cc4c3c2CCNC4=O)cc1 | inactive
CNC(=O)c1ccc(N2C(=S)N(c3ccc(C#N)c(C(F)(F)F)c3)C(=O)C2(C)C)cc1F | inactive
C[C@]1(c2nc3c(C(N)=O)cccc3[nH]2)CCCN1 | inactive
CCCC(CCC)C(=O)O | inactive
NC(=O)c1ccc(I)c([N+](=O)[O-])c1 | inactive
COc1ccc2nc(S(=O)Cc3ncc(C)c(OC)c3C)[nH]c2c1 (configuration not stated) | inactive
CC(=O)Oc1ccccc1C(=O)O | inactive
O=C(c1cc(Cc2n[nH]c(=O)c3ccccc23)ccc1F)N1CCN(C(=O)C2CC2)CC1 | inactive
Nc1nc2c(ncn2COCCO)c(=O)[nH]1 | inactive
COc1cc2c(cc1OC)CN(CCc1ccc(NC(=O)c3cccc4c(=O)c5cccc(OC)c5[nH]c34)cc1)CC2 | inactive
